Experiment [1] in a line: antimalarial activity against Dd2 strain (AID 2302;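 active means growth inhibition above 50% at the single 2 µM test dose, taken to imply half-maximal potency below 2 µM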;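 further: 0% = DMSO untreated growth and 100% = chloroquine plus artemisinin killed control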). The note with it: P. falciparum Dd2 in RBCs, LDH growth readout, 72 h; at 2 µM; active compounds read high.
A short description of experiment [2]: HepG2 cytotoxicity, primary screen, cytotoxicity control for P. falciparum antimalarial project, cell-based, ATP luminescence (AID 2303;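 active means inhibition above 50%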;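 further: 0% = DMSO wells and 100% = digitonin-killed cells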). The following applies: HepG2 viability, 24-48 h, at 10 µM, active compounds read high.
Experiment [3] concerns the target L-lactate dehydrogenase (Plasmodium falciparum (isolate CDC / Honduras)) (UniProt Q27743). Nature of the experiment: PfLDH activity inhibition – cell lysate, 3D7 strain, counter-screen for P. falciparum growth inhibition project (AID 2304).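 Further: 0% = vehicle and 100% = reference inhibitor.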 The note with it: P. falciparum 3D7 crude extract, LDH APAD/NBT absorbance; at 2 µM; active compounds read high.
Experiment [4] can be described thus: inhibition of 3D7 malaria parasite growth – strain 3D7 (AID 2306).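 Further: 0% = DMSO wells and 100% = chloroquine plus artemisinin control wells.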 The note with it: P. falciparum 3D7 erythrocytic growth, LDH absorbance, 72 h; at 2 µM; active compounds read high.
The target in experiment [5] is Calcium-dependent protein kinase 1 (Plasmodium falciparum (isolate 3D7)) (UniProt P62344). Nature of the experiment: PfCDPK1 kinase inhibitors, biochemical, TCAMS library (AID 1159585; cut-off not given, nearly all actives have IC50 up to about 0.98 µM;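 further: inhibitors leave more ATP so luminescence rises with inhibition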). The following applies: recombinant PfCDPK1, Kinase-Glo ATP depletion luminescence.
The target of experiment [6] is Plasmodium falciparum protein kinase 6 (PK6, PF3D7_1337100) (UniProt Q8IDW1). Nature of the experiment: PfPK6 kinase inhibitors, biochemical, TCAMS library (AID 1159586). The following applies: recombinant PfPK6, Kinase-Glo ATP depletion luminescence. (In Kinase-Glo more light means more ATP remaining.)
Experiment [7] deals with Protein kinase 7 (PK7), Plasmodium falciparum 3D7 (PF3D7_0213400) (UniProt Q7YTF7). Put plainly: inhibition of Plasmodium PK7 catalytic activity – biochemical, TCAMS antimalarial set, Kinase-Glo luminescence (AID 1159587). The note with it: recombinant PfPK7, Kinase-Glo ATP depletion luminescence.
In experiment [8] the target is Calcium-dependent protein kinase 4 (Plasmodium falciparum (isolate 3D7)) (UniProt Q8IBS5). Put plainly: PfCDPK4 kinase inhibitors, biochemical, TCAMS library (AID 1159588; cut-off not given, nearly all actives have IC50 up to about 0.91 µM). The following applies: recombinant PfCDPK4, Kinase-Glo ATP depletion luminescence.

The structures appear in SMILES notation. A number with no mark means an inactive call. For some of these results: Results with a measured potency or affinity are listed apart. Calls of active or inactive are those of the source. Unless noted, how the calls were made is not given here.

For orientation: inhibition means the drop in the measured response relative to a control, in per cent.

Chain of L-lactate dehydrogenase (Plasmodium falciparum (isolate CDC / Honduras)) (Q27743 whole entry, looked up): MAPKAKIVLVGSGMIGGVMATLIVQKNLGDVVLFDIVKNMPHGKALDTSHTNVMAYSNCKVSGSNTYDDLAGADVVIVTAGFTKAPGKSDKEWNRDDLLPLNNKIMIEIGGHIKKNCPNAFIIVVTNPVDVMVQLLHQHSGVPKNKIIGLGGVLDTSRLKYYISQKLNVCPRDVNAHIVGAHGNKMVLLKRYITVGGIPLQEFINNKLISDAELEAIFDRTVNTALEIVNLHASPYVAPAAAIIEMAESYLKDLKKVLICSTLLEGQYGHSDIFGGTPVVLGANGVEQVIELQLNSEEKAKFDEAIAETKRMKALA
Chain of Calcium-dependent protein kinase 4 (Plasmodium falciparum (isolate 3D7)) (Q8IBS5 whole entry, looked up): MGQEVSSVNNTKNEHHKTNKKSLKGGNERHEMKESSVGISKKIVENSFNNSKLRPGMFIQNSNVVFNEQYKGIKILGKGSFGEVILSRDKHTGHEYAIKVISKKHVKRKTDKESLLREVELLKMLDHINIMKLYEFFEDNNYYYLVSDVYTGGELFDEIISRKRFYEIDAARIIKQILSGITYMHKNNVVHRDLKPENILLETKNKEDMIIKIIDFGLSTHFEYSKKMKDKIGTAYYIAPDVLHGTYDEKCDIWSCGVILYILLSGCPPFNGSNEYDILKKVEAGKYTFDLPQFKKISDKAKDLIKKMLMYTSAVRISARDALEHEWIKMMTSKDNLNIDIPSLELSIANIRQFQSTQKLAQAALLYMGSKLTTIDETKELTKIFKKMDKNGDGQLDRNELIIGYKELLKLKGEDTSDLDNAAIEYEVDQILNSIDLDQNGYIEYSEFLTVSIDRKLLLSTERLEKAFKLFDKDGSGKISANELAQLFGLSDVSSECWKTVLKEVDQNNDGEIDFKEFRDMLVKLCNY
Chain of Protein kinase 7 (PK7), Plasmodium falciparum 3D7 (PF3D7_0213400) (Q7YTF7 1-343): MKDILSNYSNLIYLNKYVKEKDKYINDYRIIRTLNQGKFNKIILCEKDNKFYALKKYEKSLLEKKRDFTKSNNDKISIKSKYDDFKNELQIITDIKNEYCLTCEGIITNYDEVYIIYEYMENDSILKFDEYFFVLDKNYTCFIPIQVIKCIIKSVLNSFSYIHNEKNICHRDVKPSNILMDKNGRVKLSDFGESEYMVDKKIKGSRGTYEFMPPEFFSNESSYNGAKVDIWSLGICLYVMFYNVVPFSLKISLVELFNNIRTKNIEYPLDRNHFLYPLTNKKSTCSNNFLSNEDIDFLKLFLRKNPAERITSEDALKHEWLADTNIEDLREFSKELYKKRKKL
Chain of Calcium-dependent protein kinase 1 (Plasmodium falciparum (isolate 3D7)) (P62344 whole entry, looked up): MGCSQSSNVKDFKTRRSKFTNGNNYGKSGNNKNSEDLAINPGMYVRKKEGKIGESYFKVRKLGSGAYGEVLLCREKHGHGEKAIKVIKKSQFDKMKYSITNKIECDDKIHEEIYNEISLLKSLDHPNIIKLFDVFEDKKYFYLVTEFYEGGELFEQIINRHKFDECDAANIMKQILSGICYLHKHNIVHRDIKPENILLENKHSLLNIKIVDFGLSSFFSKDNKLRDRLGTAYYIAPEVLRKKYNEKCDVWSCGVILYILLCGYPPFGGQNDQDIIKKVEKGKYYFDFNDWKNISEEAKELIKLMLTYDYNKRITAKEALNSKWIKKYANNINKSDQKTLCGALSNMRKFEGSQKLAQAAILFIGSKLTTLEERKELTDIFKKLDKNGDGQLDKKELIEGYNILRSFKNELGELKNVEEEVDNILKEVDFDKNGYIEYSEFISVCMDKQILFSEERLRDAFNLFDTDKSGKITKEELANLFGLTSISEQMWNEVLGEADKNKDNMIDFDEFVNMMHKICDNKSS
Chain of Plasmodium falciparum protein kinase 6 (PK6, PF3D7_1337100) (Q8IDW1 1-305): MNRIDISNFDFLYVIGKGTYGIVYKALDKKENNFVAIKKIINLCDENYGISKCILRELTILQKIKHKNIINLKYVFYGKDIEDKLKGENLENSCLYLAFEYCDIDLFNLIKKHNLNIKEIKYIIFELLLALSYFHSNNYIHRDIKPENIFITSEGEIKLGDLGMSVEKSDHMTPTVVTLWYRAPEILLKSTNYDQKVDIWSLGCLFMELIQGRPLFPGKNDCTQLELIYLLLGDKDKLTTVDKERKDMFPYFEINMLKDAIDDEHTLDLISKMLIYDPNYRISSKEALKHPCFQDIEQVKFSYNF

Take `CCNc1cc(C(=O)N[C@@H](Cc2ccccc2)[C@H](O)CNC2CCC(C)(C)CC2)cc(N2CCCCS2(=O)=O)c1`: the growth inhibition is 71% (active) in experiment [1] and 98% (active) in experiment [4]. Besides, the inhibition in experiment [2] is 1%; in experiment [3], 3%. The outcome in experiment [5], in experiment [6], in experiment [7] and in experiment [8] was inactive.
Consider `O=c1cc(NCCCNCc2cc(Br)ccc2F)[nH]c2ccccc12`, for which the results for the growth inhibition in experiment [1] and in experiment [4] were 14% and 95% (active), respectively. For the same compound, the inhibition in experiment [2] is -2%; in experiment [3] it was 6%. Also, the result in experiment [5], in experiment [6], in experiment [7] and in experiment [8] was inactive.
`CN(C)c1ccc(CN2CCC(CNC(=O)c3cc(-c4ccccc4Cl)cs3)C2)cc1` (stereo not given): the growth inhibition in experiment [1] was 5%; in experiment [4], 91% (active). Further, the inhibition is 29% in experiment [2] and -3% in experiment [3]. Moreover, the result in experiment [5], in experiment [6], in experiment [7] and in experiment [8] was inactive.
Turning to `CCN(CC)CCn1c(=N)n(CC(O)c2ccc(Cl)c(Cl)c2)c2ccccc21` (stereo not given), the results for the growth inhibition in experiment [1] and in experiment [4] were 88% (active) and 99% (active), respectively. The figures for the inhibition in experiment [2] and in experiment [3] were 35% and 6%, respectively. The outcome in experiment [5], in experiment [6], in experiment [7] and in experiment [8] was inactive.
Turning to `CCC(CCON1C(N)=NC(N)=NC1(C)C)c1ccc(Cl)c(Cl)c1` (stereo not given), the values for the growth inhibition in experiment [1] and in experiment [4] were 98% (active) and 94% (active), respectively. Also, the inhibition in experiment [2] is 68% (active); in experiment [3] it was -7%. In addition, the result in experiment [5], in experiment [6], in experiment [7] and in experiment [8] was inactive.
`Oc1ccc(-c2cc(-c3ccc(O)cc3)nc(-c3ccccc3)n2)cc1`: the growth inhibition in experiment [1] is 97% (active); in experiment [4], 96% (active). Further, the inhibition is 0% in experiment [2] and -1% in experiment [3]. For the same compound, the result in experiment [5], in experiment [6], in experiment [7] and in experiment [8] was inactive.
With `Fc1ccc(-c2cncc(-c3ccc(F)cc3)n2)cc1`, the growth inhibition in experiment [1] was 94% (active); in experiment [4], 99% (active). Moreover, the inhibition in experiment [2] was 7%; in experiment [3], 2%. Also, the result in experiment [5], in experiment [6], in experiment [7] and in experiment [8] was inactive.
As to `CC1(C)CC(NCCCCCCCOc2ccc(OCc3ccccc3)cc2)CC(C)(C)N1`, the values for the growth inhibition in experiment [1] and in experiment [4] were 73% (active) and 100% (active), respectively. Further, the inhibition in experiment [2] was 99% (active); in experiment [3] it was 0%. For the same compound, the outcome in experiment [5], in experiment [6], in experiment [7] and in experiment [8] was inactive.
On to `COC(=O)c1cc(OC)c(OC)cc1NC(=O)NC12CC3CC(CC(C3)C1)C2`, for which the growth inhibition in experiment [1] is 3%; in experiment [4] it was 94% (active). For the same compound, the inhibition in experiment [2] and in experiment [3] was 6% each time. Further, the result in experiment [5], in experiment [6], in experiment [7] and in experiment [8] was inactive.
As for `COc1ccc(NC(=O)c2cn(-c3ccc(C(C)(C)C)cc3)nc2C)cc1N1CCN(C)CC1`, the growth inhibition was 71% (active) in experiment [1] and 96% (active) in experiment [4]. The inhibition in experiment [2] is 33%; in experiment [3], 0%. Moreover, the result in experiment [5], in experiment [6], in experiment [7] and in experiment [8] was inactive.
Take `O=C(Nc1ccc(Oc2ccccc2)cc1)N(Cc1ccc(-c2ccc(CN3CCNCC3)cc2)cc1)C1CCN(Cc2ccccc2)CC1`: the values for the growth inhibition in experiment [1] and in experiment [4] were 73% (active) and 101% (active), respectively. Also, the inhibition in experiment [2] is 31%; in experiment [3] it was -1%. Also, the outcome in experiment [5], in experiment [6], in experiment [7] and in experiment [8] was inactive.
For the compound `CCOc1cc(Br)c(C(C)NC(=O)c2cccc(OC)c2)cc1OCC` (stereo not given), the growth inhibition is 37% in experiment [1] and 90% (active) in experiment [4]. The inhibition in experiment [2] was -1%; in experiment [3], 3%. In addition, the result in experiment [5], in experiment [6], in experiment [7] and in experiment [8] was inactive.
In the case of `CC(C)c1ccc(-c2noc(SCC(=O)N(C)c3ccc(F)cc3)n2)cc1`, the growth inhibition was 77% (active) in experiment [1] and 84% (active) in experiment [4]. For the same compound, the inhibition in experiment [2] was 7%; in experiment [3], 3%. For the same compound, the result in experiment [5], in experiment [6], in experiment [7] and in experiment [8] was inactive.
With `N#Cc1ccc2c(c1)CN(C1CCC(NC(=O)/C=C/c3cc(C(F)(F)F)cc(C(F)(F)F)c3)CC1)CCC2` (stereo not given), the growth inhibition in experiment [1] was 4%; in experiment [4] it was 95% (active). For the same compound, the inhibition in experiment [2] is 34%; in experiment [3] it was -4%. Also, the outcome in experiment [5], in experiment [6], in experiment [7] and in experiment [8] was inactive.
For `COc1ccc(-c2cccc(NC(=O)c3cccc(C#N)c3)c2)cc1CN1CCC(O)CC1`, the figures for the growth inhibition in experiment [1] and in experiment [4] were 13% and 97% (active), respectively. Besides, the inhibition in experiment [2] was 30%; in experiment [3], -3%. The outcome in experiment [5], in experiment [6], in experiment [7] and in experiment [8] was inactive.
For the compound `COc1cccc(CNc2noc(-c3c(-c4ccccc4)noc3C)n2)c1OC`, the values for the growth inhibition in experiment [1] and in experiment [4] were 86% (active) and 97% (active), respectively. In addition, the values for the inhibition in experiment [2] and in experiment [3] were -3% and -2%, respectively. Further, the outcome in experiment [5], in experiment [6], in experiment [7] and in experiment [8] was inactive.
Take `Cn1nccc1C(=O)NCCNCc1ccc(-c2cccc(-c3nc4ccc(C(F)(F)F)cc4[nH]3)c2)cc1`: the growth inhibition in experiment [1] was 99% (active); in experiment [4] it was 101% (active). Also, the values for the inhibition in experiment [2] and in experiment [3] were 51% (active) and -8%, respectively. Besides, the result in experiment [5], in experiment [6], in experiment [7] and in experiment [8] was inactive.
In the case of `CC1(C)N=C(N)N=C(N)N1c1ccc(Br)cc1`, the results for the growth inhibition in experiment [1] and in experiment [4] were 4% and 94% (active), respectively. Besides, the values for the inhibition in experiment [2] and in experiment [3] were 52% (active) and 0%, respectively. The result in experiment [5], in experiment [6], in experiment [7] and in experiment [8] was inactive.
As for `Clc1cc(Nc2ncnc3sc(C#C[C@H]4CCCN4)cc23)ccc1OCc1cccnc1Cl`, the growth inhibition is 93% (active) in experiment [1] and 101% (active) in experiment [4]. Also, the figures for the inhibition in experiment [2] and in experiment [3] were 9% and -3%, respectively. Further, the result in experiment [5], in experiment [6], in experiment [7] and in experiment [8] was inactive.
On to `COc1cc2ncnc(Nc3ccc4nc(Cc5ccccc5)[nH]c4c3)c2cc1OC`, for which the growth inhibition was 28% in experiment [1] and 87% (active) in experiment [4]. Moreover, the inhibition in experiment [2] was -9%; in experiment [3] it was 0%. Also, the outcome in experiment [5], in experiment [6], in experiment [7] and in experiment [8] was inactive.

The values are drawn from PubChem BioAssay.
